T cruzi growth-1: T. cruzi proliferation inhibition; hit rate 5.9% among 77,000; T. cruzi beta-gal in NIH3T3, GalScreen luminescence, 90 h; inhibition, % at 8.34 µM;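 active = mean inhibition above about 93%, with at least 55% of replicates each passing it, limit read from the data, passing the limit was not always enough; inconclusive = only one of those two conditions holds; inactive = neither condition holds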
Pf Dd2 inh: blocks growth of Plasmodium falciparum Dd2 parasites; P. falciparum Dd2 growth, SYBR Green, 72 h; stronger effect = lower value; activity change, % at 10 µM; hit rate 2.3% among 94,000; AID 1159554; in the data active = activity change below about -80%; inconclusive = no clear call, values can overlap the other calls
C diff HTS: blocks growth of Clostridium difficile; hit rate 0.25% among 86,000; growth activity, negative = inhibition, % at 16 µg/mL (by protocol); Clostridium difficile clinical isolate growth, OD600, 24 h; stronger effect = lower value;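 active = mean growth activity at or below -80% and every replicate also at or below -80%; inconclusive = mean at or below -80% but some replicate above -80%; inactive = mean growth activity above -80%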
T cruzi growth-2: Trypanosoma cruzi proliferation inhibition; hit rate 72% among 5,600; inhibition, % at 8.35 µM; AID 651739; shares compounds with T cruzi growth-1; T. cruzi beta-gal in NIH3T3, GalScreen luminescence, 90 h;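 active = mean replicate inhibition above about 95% and at least 55% of replicates individually reaching it, limit read from the data; inconclusive = only one of the two criteria is met; inactive = neither criterion is met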
T cruzi growth-3: Trypanosoma cruzi proliferation inhibition. shares compounds with T cruzi growth-1. T. cruzi beta-gal in NIH3T3, GalScreen luminescence, 90 h. inhibition, % at 2.09 µM. hit rate 21% among 5,600. AID 651740;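 active = mean inhibition above about 95%, with at least 55% of replicates also reaching it, limit read from the data; inconclusive = meets just one of the two conditions; inactive = meets neither condition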
NIH3T3 tox: kills mouse NIH/3T3 fibroblasts; NIH/3T3 viability, CellTiter-Glo ATP luminescence, 90 h; hit rate 14% among 5,600; shares compounds with T cruzi growth-1; cytotoxicity (signal decrease), % at 8.35 µM;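 active = mean signal decrease across replicates above about 35% based on untreated-well scatter, with enough replicates individually passing, limit read from the data; inconclusive = no rule stated though some were filed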
3T3 cytotox 2: NIH/3T3 (mouse) viability loss; shares compounds with T cruzi growth-1; NIH/3T3 viability, CellTiter-Glo ATP luminescence, 90 h; inhibition, % at 24.9 µM; hit rate 56% among 5,600;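 active = mean loss of cell viability signal at or above a set limit, and enough replicates individually reaching it; inconclusive = meets only the mean limit or only the replicate share; inactive = meets neither condition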
Of the large screens only hits and unclear results are named; the others gave an inactive call (follow-up assays come after a bar, where shown); ! = not active in a repeat. In the library only some 6.8% were active in any assay of this set; here they are far more common.

Cc1noc(C)c1S(=O)(=O)N(C)C[C@@H]1OCCCC[C@@H](C)Oc2ccc(NS(=O)(=O)c3ccc(Cl)cc3)cc2C(=O)N([C@H](C)CO)C[C@@H]1C	none
C[C@H](NC(=O)N(C)C[C@@H]1OCc2ccccc2-c2c(n(C)c3ccccc23)C(=O)N([C@H](C)CO)C[C@H]1C)c1ccccc1	none
C/C=C/c1ccc([C@@H]2[C@H](C#N)N(C(=O)Cc3ccccn3)[C@H]2CO)cc1	none
C[C@H]1CN([C@@H](C)CO)S(=O)(=O)c2ccc(-c3ccccc3)cc2O[C@@H]1CN(C)S(=O)(=O)c1ccccc1F	T cruzi growth-1 91 | T cruzi growth-2 99 | T cruzi growth-3 inactive | NIH3T3 tox 37 | 3T3 cytotox 2 38
CNC[C@H]1OCc2cn(nn2)CCCC(=O)N([C@H](C)CO)C[C@H]1C	T cruzi growth-1 inconclusive | T cruzi growth-2 inactive | T cruzi growth-3 inactive | NIH3T3 tox inactive | 3T3 cytotox 2 inactive
C[C@@H]1CCCCO[C@@H](CN(C)S(=O)(=O)c2cccs2)[C@@H](C)CN([C@H](C)CO)C(=O)c2cc(NC(=O)NC3CCCCC3)ccc2O1	T cruzi growth-1 103 | T cruzi growth-2 inactive | T cruzi growth-3 inactive | NIH3T3 tox inactive | 3T3 cytotox 2 39
COc1ccc(S(=O)(=O)N(C)C[C@H]2Oc3cc(C#CC4CCCC4)ccc3S(=O)(=O)N([C@@H](C)CO)C[C@@H]2C)cc1	Pf Dd2 inh inconclusive
COc1cccc(C#Cc2ccc([C@H]3[C@H](C#N)N(C(=O)C4CC4)[C@H]3CO)cc2)c1	T cruzi growth-1 104 | T cruzi growth-2 106 | T cruzi growth-3 inactive | NIH3T3 tox inactive | 3T3 cytotox 2 42
C[C@H]1CCCCO[C@@H](CN(C)S(=O)(=O)c2ccccc2)[C@@H](C)CN([C@@H](C)CO)C(=O)c2cc(NC(=O)c3ccccc3)ccc2O1	none (no result: C diff HTS)
CCOC(=O)C1=CC[C@@H](c2ccc3ccccc3n2)[C@@H]1C(=O)c1ccccc1	none (no result: T cruzi growth-1, Pf Dd2 inh)
COc1ccc(-c2cnc3c(c2)C(=O)N([C@@H](C)CO)C[C@H](C)[C@H](CN(C)C(=O)Cc2ccncc2)O3)cc1	none
O=C(NCC[C@H]1CC[C@H](NS(=O)(=O)c2cccc(Cl)c2)[C@@H](CO)O1)c1cnccn1	T cruzi growth-1 144 | T cruzi growth-2 inactive | T cruzi growth-3 inactive | NIH3T3 tox inactive | 3T3 cytotox 2 inactive
C[C@H](CO)N1C[C@H](C)[C@@H](CN(C)C(=O)Nc2ccc(C(F)(F)F)cc2)OCCCC[C@H](C)Oc2ccc(NC(=O)Cc3ccccc3)cc2C1=O	T cruzi growth-1 127.7, Pf Dd2 inh -84.6 | T cruzi growth-2 108.1 | T cruzi growth-3 110.3 | NIH3T3 tox inactive | 3T3 cytotox 2 inconclusive
C[C@H](O)C#Cc1ccc2c(c1)O[C@@H](CN(C)Cc1ccncc1)[C@@H](C)CN([C@@H](C)CO)S2(=O)=O	none
CCCN1C[C@H](C)[C@@H](OC)CN(C)C(=O)c2cc(NC(=O)c3ccccc3F)ccc2OC[C@H]1C	none (no result: C diff HTS)
C[C@H](CO)N1C[C@H](C)[C@H](CN(C)C(=O)Nc2ccc(F)cc2)Oc2cc(-c3ccncc3)ccc2S1(=O)=O	none
O=S(=O)(c1ccc(F)cc1)N1CC[C@H]2[C@H](CO)Nc3ccc(-c4ccccc4F)cc3[C@H]21	none
COc1cccc(S(=O)(=O)N(C)C[C@H]2OCc3ccccc3-c3ccccc3C(=O)N([C@H](C)CO)C[C@H]2C)c1	none
C[C@@H]1CCCCO[C@H](CN(C)S(=O)(=O)c2cn(C)cn2)[C@@H](C)CN([C@@H](C)CO)C(=O)c2cc(NS(C)(=O)=O)ccc2O1	none
CCC(=O)N1[C@@H](CO)[C@H](c2ccc(-c3ccccc3OC)cc2)C12CN(C(C)=O)C2	none (no result: T cruzi growth-1)
CCCCNC(=O)C(COCc1ccccc1)OC(=O)c1ccccc1 (stereo not drawn)	none (no result: T cruzi growth-1, Pf Dd2 inh)
CCNC(=O)[C@H]1[C@H](CO)[C@H]2Cn3c(ccc(-c4cccc(F)c4)c3=O)[C@@H]1N2C(C)=O	none (no result: Pf Dd2 inh)
C[C@@H]1CCCCO[C@@H](CN(C)C(=O)C2CCCCC2)[C@@H](C)CN([C@@H](C)CO)C(=O)c2cc(NS(=O)(=O)c3ccc(Cl)cc3)ccc2O1	none
C[C@@H]1CCCCO[C@H](CN(C)C(=O)CCCN(C)C)[C@@H](C)CN([C@H](C)CO)C(=O)c2cc(NC(=O)c3ccccc3)ccc2O1	T cruzi growth-1 99 | T cruzi growth-2 inactive | T cruzi growth-3 inactive | NIH3T3 tox inactive | 3T3 cytotox 2 inactive
CC(=O)N(C)C[C@@H]1Oc2cc(-c3ccccc3)ccc2S(=O)(=O)N([C@H](C)CO)C[C@H]1C	none
C/C=C/c1ccc2c(c1)O[C@@H](CN(C)C(=O)Nc1ccccc1)[C@@H](C)CN([C@H](C)CO)S2(=O)=O	none
C[C@@H]1CN([C@H](C)CO)C(=O)c2cccc(NC(=O)CCCCCC(=O)Nc3ccccc3N)c2O[C@H]1CN(C)C(=O)Nc1ccc(F)cc1	none (no result: T cruzi growth-1)
COCC(=O)Nc1ccc2c(c1)[C@H]1C[C@@H](CC(=O)NCc3cc(F)ccc3F)O[C@H](CO)[C@H]1O2	none
COc1ccc(-c2cnc3c(c2)C(=O)N([C@H](C)CO)C[C@@H](C)[C@@H](CN(C)C(=O)Cc2ccccn2)O3)cc1	none
COc1ccc(S(=O)(=O)Nc2ccc3c(c2)C(=O)N([C@H](C)CO)C[C@H](C)[C@H](CN(C)Cc2ccc4c(c2)OCO4)OCCCC[C@H](C)O3)cc1	T cruzi growth-1 inconclusive | T cruzi growth-2 103 | T cruzi growth-3 inconclusive | NIH3T3 tox inactive | 3T3 cytotox 2 105
C[C@@H](O)C#Cc1ccc([C@H]2[C@H](CO)N3CCCCN(C(=O)c4cccc(F)c4)C[C@@H]23)cc1	T cruzi growth-1 97.5 | T cruzi growth-2 106.8 | T cruzi growth-3 inactive | NIH3T3 tox inactive | 3T3 cytotox 2 49.6
C[C@@H]1CN([C@@H](C)CO)C(=O)c2cc(NC(=O)Nc3ccc(C(F)(F)F)cc3)ccc2O[C@H]1CN(C)S(=O)(=O)c1cccs1	T cruzi growth-1 inconclusive | T cruzi growth-2 inactive | T cruzi growth-3 inactive | NIH3T3 tox inconclusive | 3T3 cytotox 2 57
C[C@H](CO)N1C[C@H](C)[C@H](CN(C)Cc2ccc(C(=O)O)cc2)Oc2c(NS(=O)(=O)c3ccccc3)cccc2C1=O	none
CCC(=O)N(C)C[C@@H]1Oc2cc(-c3ccncc3)ccc2S(=O)(=O)N([C@@H](C)CO)C[C@H]1C	none
O=C(Nc1ccccc1F)N1CCCCN2[C@H](CO)[C@H](c3ccc(C4=CCCC4)cc3)[C@H]2C1	T cruzi growth-1 103 | T cruzi growth-2 inactive | T cruzi growth-3 inactive | NIH3T3 tox inactive | 3T3 cytotox 2 103
C[C@H](CO)N1C[C@H](C)[C@H](CN(C)C(=O)Nc2ccccc2)Oc2ccc(NC(=O)Nc3cccc4ccccc34)cc2CC1=O	none
CC(C)CC#Cc1ccc2c(c1)O[C@H](CN(C)C(=O)Nc1ccccc1)[C@@H](C)CN([C@H](C)CO)S2(=O)=O	T cruzi growth-1 117! | T cruzi growth-2 107 | T cruzi growth-3 inactive | NIH3T3 tox inactive | 3T3 cytotox 2 inconclusive
C[C@@H]1CCCCO[C@@H](CN(C)CC2CCCCC2)[C@@H](C)CN([C@H](C)CO)C(=O)c2cc(NC(=O)Nc3cccc4ccccc34)ccc2O1	T cruzi growth-1 inconclusive | T cruzi growth-2 105 | T cruzi growth-3 105 | NIH3T3 tox inactive | 3T3 cytotox 2 36

Screening data (PubChem BioAssay)
